The source of these data is PubChem BioAssay (NCI).

Each structure is given as a SMILES string. This is part of a sample that, as a whole, favours compounds with a hit. Of some 83,000 tested, about 20% had one in any assay.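 Assay: single dose, 48 h. Readout: percent growth (0 = no net growth; negative = cell death). Active: <10.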 Unmarked numbers belong to inactive results. Active and inactive are the calls of the source.

Test systems include SR leukemia; RPMI-8226 leukemia; OVCAR-8 ovarian; OVCAR-5 ovarian; SK-OV-3 ovarian; IGROV1 ovarian; OVCAR-3 ovarian; HS 578T breast; NCI/ADR-RES ovarian; OVCAR-4 ovarian.
Experiment in all cases: NCI-60 one-dose screen, 48 h (100 = growth as untreated, 0 = no growth, -100 = all killed)
What all share (conditions): 10 µM unless noted

With `CCCCCN1C(=O)/C(=c2\sc3n(c2=O)C2C(NN=3)N(CC)C(=O)N2CC)c2cccc(C)c21` (configuration not stated), the growth with SR leukemia is 13.6%; in the assay on RPMI-8226 leukemia, 39.1%; in the assay with OVCAR-8 ovarian, 73.3%; with OVCAR-5 ovarian it was 72.4%; in the assay with SK-OV-3 ovarian, 89.3%; in the assay on IGROV1 ovarian, 44.8%. The growth is 32.9% in the assay with OVCAR-3 ovarian, 34.3% in the assay on HS 578T breast and 30.7% in the assay with NCI/ADR-RES ovarian.

Regarding `N#Cc1c(-c2ccc(Br)cc2)cc(-c2c[nH]c3ccccc23)nc1N`, the growth is 25.4% in the assay on SR leukemia; 34.4% in the assay with RPMI-8226 leukemia; 66.4% with OVCAR-8 ovarian; 63.9% in the assay on OVCAR-5 ovarian; 52.6% in the assay on SK-OV-3 ovarian; 34.4% in the assay with IGROV1 ovarian. The growth in the assay on HS 578T breast was 58.6%; in the assay on NCI/ADR-RES ovarian, 24.9%.

In the case of `CC(C)(C)Nc1nc2c(OCCc3ccccc3)cccn2c1-c1ccc([N+](=O)[O-])cc1`, the growth in the assay with SR leukemia is 52%; with RPMI-8226 leukemia, 43.1%; with OVCAR-8 ovarian, 64%; with OVCAR-5 ovarian it was 67.3%; in the assay on SK-OV-3 ovarian, 76.5%; in the assay on IGROV1 ovarian, 56.9%. The figures for the growth in the assay with OVCAR-3 ovarian, in the assay on HS 578T breast and with NCI/ADR-RES ovarian were 50.6%, 78.3% and 51.6%, respectively.

As for `O=C(CSc1nnc(-c2ccc(Cl)cc2)n1-c1ccccc1)Nc1ccccc1Cl`, the growth in the assay with SR leukemia is 20.5%; in the assay on RPMI-8226 leukemia, 35.4%; with OVCAR-8 ovarian, 67.2%; in the assay on OVCAR-5 ovarian, 81.3%; in the assay with SK-OV-3 ovarian, 125%; in the assay with IGROV1 ovarian, 52.3%. Besides, the growth with OVCAR-3 ovarian is 91.6%; in the assay on HS 578T breast it was 58.8%; with NCI/ADR-RES ovarian it was 54.8%.

With `CN1CCN(c2ccc(Nc3nc(NCCCNS(=O)(=O)c4cccc(F)c4)c4sccc4n3)cc2)CC1`, the growth with SR leukemia is 9.04% (active); with RPMI-8226 leukemia, 7.54% (active); with OVCAR-8 ovarian, 50.2%; in the assay on OVCAR-5 ovarian, 73.4%; in the assay on SK-OV-3 ovarian, 115%; in the assay on IGROV1 ovarian, 68.9%. Moreover, the values for the growth with OVCAR-3 ovarian, with HS 578T breast and in the assay on NCI/ADR-RES ovarian were 9.74% (active), 50.4% and 70.8%, respectively.

Regarding `COc1cccc2c1C=CC1(O2)Oc2cccc(OC)c2C=C1C` (configuration not stated), the growth with SR leukemia was 12.8%; with RPMI-8226 leukemia, 18.9%; in the assay with OVCAR-8 ovarian, 23.5%; with OVCAR-5 ovarian, 29.6%; in the assay on SK-OV-3 ovarian, 65.5%; in the assay on IGROV1 ovarian it was 27.9%. For the same compound, the figures for the growth in the assay with HS 578T breast and with NCI/ADR-RES ovarian were 20.8% and 4.87% (active), respectively.

Regarding `C#Cc1nc(/C=C/C(=O)NO)cs1`, the growth is -42.9% (active) in the assay with SR leukemia; -6.82% (active) with RPMI-8226 leukemia; 21% with OVCAR-8 ovarian; 42.3% in the assay with OVCAR-5 ovarian; 95.6% with SK-OV-3 ovarian; -71.5% (active) in the assay on IGROV1 ovarian. The growth with HS 578T breast is 56%; with NCI/ADR-RES ovarian it was -6.26% (active).

Turning to `CCc1nnc(NC(=O)c2cc(-c3ccc(Cl)cc3Cl)oc2C)s1`, the growth with SR leukemia is 96.5%; in the assay on RPMI-8226 leukemia, 87.7%; in the assay on OVCAR-5 ovarian, 92.7%; in the assay with OVCAR-4 ovarian, 48.4%; with SK-OV-3 ovarian, 106%; in the assay on IGROV1 ovarian, 87.8%. In addition, the growth was 86% in the assay with HS 578T breast and 88.7% in the assay on NCI/ADR-RES ovarian.

With `CN1CCN(c2ccc(Nc3nc(NCCNS(=O)(=O)c4ccc(Cl)cc4)c4sccc4n3)cc2)CC1`, the growth in the assay with SR leukemia is 22.7%; with RPMI-8226 leukemia it was 80.8%; in the assay with OVCAR-8 ovarian, 101%; in the assay with OVCAR-5 ovarian, 98.7%; with SK-OV-3 ovarian, 121%; in the assay on HS 578T breast it was 81.2%. The growth with NCI/ADR-RES ovarian is 100%.

As to `C=C1CCc2nc(SCC(=O)O)ccc2N1`, the growth was 115% in the assay on SR leukemia; 114% in the assay with RPMI-8226 leukemia; 97.1% in the assay with OVCAR-5 ovarian; 98.8% in the assay with SK-OV-3 ovarian; 104% in the assay with IGROV1 ovarian; 117% with OVCAR-3 ovarian. Moreover, the growth was 101% with HS 578T breast and 98.8% in the assay with NCI/ADR-RES ovarian.

As for `CCN(CC)CCOc1ccc(C(=C(C)Cc2ccc(OC)cc2)c2ccc(OCCN(CC)CC)cc2)cc1`, the growth in the assay on SR leukemia is -26.6% (active); in the assay with RPMI-8226 leukemia, -25% (active); in the assay on OVCAR-5 ovarian it was 77.4%; in the assay on OVCAR-4 ovarian, 89.1%; in the assay with SK-OV-3 ovarian, 93.5%; with IGROV1 ovarian it was 68.9%. In addition, the growth in the assay with OVCAR-3 ovarian is 31.2%; in the assay with HS 578T breast, 72.9%; in the assay with NCI/ADR-RES ovarian it was 85.4%.

As to `Cc1ccc2c(n1)C(=O)C(Cl)=C(Nc1cccc(C(F)(F)F)c1)C2=O`, the growth was 9.01% (active) in the assay on SR leukemia; -17.6% (active) with RPMI-8226 leukemia; 119% with OVCAR-5 ovarian; -97.8% (active) with OVCAR-4 ovarian; 89.8% in the assay with SK-OV-3 ovarian; -57.4% (active) in the assay with IGROV1 ovarian. Further, the growth is -86.3% (active) in the assay with OVCAR-3 ovarian, 116% in the assay on HS 578T breast and 93.3% in the assay on NCI/ADR-RES ovarian.

As to `Cc1ccccc1NC(=O)Nc1nc2ccc([N+](=O)[O-])cc2s1`, the growth in the assay with SR leukemia was 6.41% (active); with RPMI-8226 leukemia, 5.55% (active); in the assay with OVCAR-5 ovarian, 16.9%; in the assay with OVCAR-4 ovarian, 3.62% (active); in the assay with SK-OV-3 ovarian it was -19.4% (active); in the assay with IGROV1 ovarian it was 22.6%. Moreover, the figures for the growth with OVCAR-3 ovarian, with HS 578T breast and in the assay with NCI/ADR-RES ovarian were 10.1%, 24.1% and 6.24% (active), respectively.

Turning to `Brc1cc(-c2cc(-c3ccc4c(c3)OCCO4)[nH]n2)cs1`, the growth in the assay with SR leukemia is 14.2%; with RPMI-8226 leukemia, 29.9%; with OVCAR-5 ovarian, 75.8%; in the assay with OVCAR-4 ovarian it was 83.5%; in the assay with SK-OV-3 ovarian, 62.5%; with IGROV1 ovarian, 50.8%. Also, the results for the growth in the assay on HS 578T breast and in the assay with NCI/ADR-RES ovarian were 61.1% and 17.4%, respectively.

For `CC(=O)C1=C(C)NC(NNc2ccccc2)=NC1c1ccc([N+](=O)[O-])cc1` (configuration not stated), the growth in the assay with SR leukemia was 62.4%; with RPMI-8226 leukemia it was 92.4%; with OVCAR-5 ovarian, 95.9%; in the assay on OVCAR-4 ovarian, 84.3%; in the assay on SK-OV-3 ovarian it was 106%; in the assay on IGROV1 ovarian, 82.6%. Moreover, the growth is 99.7% in the assay with OVCAR-3 ovarian, 99.6% in the assay with HS 578T breast and 91.4% in the assay on NCI/ADR-RES ovarian.
